# In PubChem BioAssay (NCI):
# About 83,000 compounds went through this panel and 20% of them were active in at least one assay; those are over-represented in the sample as a whole.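 Cells were grown in 96-well plates and exposed to the test compound at a single concentration for 48 hours; results are reported as percent growth, with values below 10 considered active.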 Unmarked numbers belong to inactive results. Active and inactive are the calls of the source.
# Test system: UACC-62 melanoma
# Assay: NCI-60 one-dose screen, 48 h (100 = growth as untreated, 0 = no growth, -100 = all killed)
# Details: 10 µM unless noted
# Procedure: Growth inhibition of the UACC-62 human tumor cell line is measured as a screen for anti-cancer activity. Cells are grown in 96 well plates and exposed to the test compound for 48 hours. Compounds are tested at a single concentration, which is 10^-5 M for most compounds. The reported endpoint is percent growth (GI% or GIPRCNT), where numbers from 0 - 100% represent growth inhibition, and numbers from -100% - 0 represent cell death. For example, a value of 40 represents 60% growth inhibition. A value of 0 means no net growth occurred over the course of the experiment. A value of -40 indicates 40% of cells at the beginning of the experiment died by the end of the experiment. A value of -100 means all cells are dead at the end of the experiment.
# NCI-60 Human Tumor Cell Lines Screen was performed using the standard one-dose NCI protocol, which is described in more detail at https://dtp.cancer.gov/discovery_development/nci-60/default.htm.
# Compounds with GIPRCNT values below 10 were considered active. Activity score was based on GIPRCNT using the following formula: […]
# Score is 0 for GIPRCNT values of 100 or above, 50 for GIPRCNT values of 0, and 100 for GIPRCNT values of -100.
row,SMILES,growth
1,C=C1C(=O)O[C@H]2[C@H]1CC/C(CNC(=O)C(C)c1ccc(CC(C)C)cc1)=C\CC[C@@]1(C)O[C@@H]21 (stereo not given in full),-27.2% (active)
2,CC1(C)CC[C@]23CC[C@]4(C)[C@H](CC[C@@H]5[C@@]6(C)CCCNC(C)(C)[C@@H]6CC[C@]54C)[C@H]2[C@H]1OC3,-51.1% (active)
3,c1ccc2c(-c3c[nH]c4ccccc34)c3c(cc2c1)[nH]c1ccccc13,68.3%
4,COc1cc(/C=C2\COc3ccc(-c4ccccc4)cc3C2=O)cc(OC)c1,75.9%
5,C=C1C(=O)O[C@H]2[C@H]1CC/C(CNC(=O)CCc1ccc(OC)cc1)=C\CC[C@@]1(C)O[C@@H]21,47.3%
6,CC(C)(C)CC(C)(C)n1nnnc1C(NC12CC3CC(CC(C3)C1)C2)c1ccccc1 (stereo not given),69.2%
7,Cc1nc2ccc(Cl)cn2c1-c1nnc(SCc2ccc([N+](=O)[O-])cc2)o1,46.3%
8,NC(=NCc1ccccc1)C(N=Nc1ccccc1)C(=O)NCc1ccccc1 (stereo not given),76.6%
9,Fc1ccc2c(-c3cncn3CCc3ccccc3)c[nH]c2c1,73.3%
10,Oc1cccc(CCc2ccc(Oc3cc(CCc4cccc(O)c4)cc(O)c3O)cc2)c1,73.3%
11,COc1ccc(/C=C/c2nc(Nc3ccc(S(=O)(=O)NC(C)=O)cc3)c3ccccc3n2)cc1,25.6%
12,COc1ccc(-c2nc3sccn3c2/C=C/C(=O)c2ccc3c(c2)OCO3)cc1,57.2%
13,Cc1cc2nc3c4cc(C=O)ccc4n(CCN(C)C)c3nc2cc1C,21.5%
14,CCOc1ccc(/C=N/Nc2cc(C)nc3ccc(Br)cc23)cc1,90.5%
15,Cc1cc2cc3ccc(N(C)C)cc3nc2cc1N,-27.5% (active)
16,C/C=C(\C)C(=O)NC1=CC[C@@]2(C)C(=CCC3C2CC[C@@]2(C)C3CC[C@@H]2C(C)N(C)C)C1=O (stereo not given in full),-16.1% (active)
17,O=C(Nc1ccc(NC(=O)c2cc(=O)[nH]c3ccccc23)cc1)Nc1cccc(Cl)c1,84.6%
18,CC(C)N1C(=O)/C(=C2\SC(=S)N(C(C)C)C2=O)SC1=S,91.7%
19,CN1CCC(=C(c2ccccc2)c2ccccc2)C(c2ccccc2)C1 (stereo not given),97.1%
20,COc1cccc(-c2ccc3c(c2)NC(=O)/C3=C\c2ccc[nH]2)c1,44.3%

row,SMILES,growth
1,Cn1c2ccccc2c2c3c(c4c5ccccc5n(C)c4c21)C(=O)OC3,88.6%
2,O=Cc1cc2ccccc2nc1Oc1ccc(C(F)(F)F)cc1,72.5%
3,CCNC(=O)Oc1ccc(/C(=C(\C)c2ccccc2)c2ccc(OCCN3CCCCC3)cc2)cc1,52.4%
4,CCCCCOc1ccc(/C=N/Nc2cc(C)nc3ccc(Cl)cc23)cc1,83.6%
5,CC1(C)NCCC[C@]2(C)[C@H]3CC(=O)[C@H]4[C@@H]5C[C@](C)(CO)CC[C@]5(C)CC[C@@]4(C)[C@]3(C)CC[C@@H]12,98%
6,CN(C)CCn1c2ccc(Br)cc2c2nc3ccccc3nc21,57.1%
7,CC(C)=CCC[C@](C)(O)[C@H]1CC[C@]2(C)[C@@H]1CC[C@@H]1[C@@]3(C)C/C(=C/c4ccccc4)C(=O)C(C)(C)[C@@H]3CC[C@]12C,88.2%
8,O=C1Nc2ccccc2/C1=C\c1c(-c2ccccc2)nc2ccccn12,33.4%
9,O=C(Cn1c[n+](CC(=O)c2ccc(-c3ccccc3)cc2)c2ccccc21)Nc1cccc2cccnc12,-32.3% (active)
10,COc1ccccc1/C=C1\Oc2cc(OCCN3CCCC3)ccc2C1=O,97.3%
11,NCCCCCCNc1cc(-c2cccc(OC(F)(F)F)c2)nc2ccc(N3CCCC3)cc12,-56.9% (active)
12,COc1cc2c(=O)n(CCN)c3c4cc5c(cc4ccc3c2cc1OC)OCO5,-12.5% (active)
13,OC(c1cccc(C(F)(F)F)c1)c1cnccc1NC1CCCCC1 (stereo not given),74%
14,CC/C(=C\c1ccc(OC)cc1)C(=O)c1ccc(OC)cc1,78.7%
15,O=C(Cn1c(C(=O)c2ccccc2)nc2ccccc21)c1ccc(F)cc1,37.1%
16,C=C(CBr)[C@@H]1CC[C@]2(COC(C)=O)CC[C@]3(C)[C@H](CC[C@@H]4[C@@]5(C)CCCNC(C)(C)[C@@H]5CC[C@]43C)[C@@H]12,24.8%
17,NS(=O)(=O)c1ccc(Cn2c(SCC(=O)N/N=C/c3ccccc3O)nc3ccccc3c2=O)cc1,38.1%
18,COc1ccc2c(c1)oc1c(C)c3c(c(C)c12)C(=O)N(CCN1CCOCC1)C3=O,93.3%
19,C=CCn1c(-c2ccc(-c3nc4ccc(C)cc4[nH]3)cc2)n[nH]c1=S,95.8%
20,COc1cccc(C(=O)NNc2nc(Cl)nc(N3CCN(C(c4ccccc4)c4ccccc4)CC3)n2)c1,76.5%
